Source: PubChem BioAssay AID504652 (National Center for Advancing Translational Sciences (NCATS), 2011)
The whole screen tested about 360,000 compounds, of which about 11,000 (3.1%) were called active. No stated cut-off is given here; in the data, active means activity change below about -30%; inactive means the rest. Only a selection was taken, and actives are over-represented in it overall.
On the % scale 0 is the no-effect control and ±100 the full control effect.

What follows are compounds tested against D(1A) dopamine receptor (Homo sapiens) (UniProt P21728) (assay: Antagonist of Human D 1 Dopamine Receptor: qHTS). Details: HEK293 TREx D1 cells, calcium flux, dopamine EC80; at 10 µM; hits give low values.
D(1A) dopamine receptor (Homo sapiens), sequence (P21728 whole entry, looked up): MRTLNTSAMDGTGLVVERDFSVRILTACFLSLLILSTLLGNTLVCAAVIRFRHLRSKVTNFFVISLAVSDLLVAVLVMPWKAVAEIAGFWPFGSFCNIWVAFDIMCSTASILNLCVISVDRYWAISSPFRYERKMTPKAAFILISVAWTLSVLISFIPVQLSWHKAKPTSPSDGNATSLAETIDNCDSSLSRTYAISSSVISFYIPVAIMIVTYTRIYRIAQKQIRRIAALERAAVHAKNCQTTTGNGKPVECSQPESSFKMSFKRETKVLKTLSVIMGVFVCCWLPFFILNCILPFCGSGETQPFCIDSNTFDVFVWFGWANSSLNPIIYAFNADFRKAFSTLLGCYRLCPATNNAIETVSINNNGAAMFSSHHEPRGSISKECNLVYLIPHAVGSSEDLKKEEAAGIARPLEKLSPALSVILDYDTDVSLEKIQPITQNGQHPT
Outline: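 After overnight tetracycline induction at 30 C, force-coupled D1 HEK293 cells took up a no-wash calcium dye at room temperature. Compounds were added and monitored 180 s, and the response to EC80 dopamine was then recorded.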
With `CCCS(=O)(=O)c1c(Nc2ccccc2C)sc(C(=O)c2ccccc2)c1N` the activity change, negative = inhibition was 0.973% (inactive). With `O=C(CNC1CCCCC1)NCC1(c2ccccc2)CCCC1` the activity change, negative = inhibition was 4.83% (inactive). In the case of `CCOC(=O)C(Cc1ccccc1)NC(=O)CCc1c(C)nc2c(c(C)nn2-c2ccc(C)c(C)c2)c1C` (stereo unspecified), the activity change, negative = inhibition is reported as -20.6% (inactive). `COC(=O)c1ccccc1NC(=O)Cn1c(=O)cc(C)c2c(C)nn(-c3cccc(Cl)c3C)c21` was tested, and the activity change, negative = inhibition was 11.3% (inactive). With `C#CCOCCOCCOCCNc1nc(N2CCN(C(=O)[C@H](CCC(=O)O)n3cc(C(N)CO)nn3)CC2)nc(N2CCN(C(=O)[C@H](Cc3ccc(O)cc3)n3cc(C(N)[C@H](C)CC)nn3)CC2)n1` (stereo partly specified) the activity change, negative = inhibition was -34.5% (active). In the case of `COc1cc(OC)cc(C(=O)Nc2ccc3nc(Nc4cccc(C(F)(F)F)c4)cc(C)c3c2)c1`, the activity change, negative = inhibition is reported as -9.91% (inactive). For `O=C(c1ccc(Cl)cc1)c1ccc(OCC(O)CN2CCCCC2)cc1` (stereo unspecified), the activity change, negative = inhibition was -13.7% (inactive). In the case of `CCCCNC(=O)c1onc(CSc2cccc(OC)c2)c1C(=O)O`, the activity change, negative = inhibition is reported as -73.2% (active). For `CCc1ccc(Nc2nn3c(=O)c4cc5c(cc4nc3s2)OCO5)cc1`, the activity change, negative = inhibition was 7.15% (inactive). In the case of `COc1ccc(OCC(=O)NCCS(=O)(=O)N2CCN(c3ccc(F)cc3)CC2)cc1`, the activity change, negative = inhibition is reported as -3.53% (inactive). `O=C(Cc1c[nH]c2ccccc12)OCCOC(=O)Cc1c[nH]c2ccccc12` was tested, and the activity change, negative = inhibition was -32.2% (active). With `CCOc1ccccc1N(CC)C(=O)c1cc2ccc3cccnc3c2[nH]1` the activity change, negative = inhibition was 15.7% (inactive). With `COc1ccc(C2=NOC(Cn3nc(C(=O)NCc4ccc5c(c4)OCO5)cc3-c3ccccc3)C2)cc1` (stereo unspecified) the activity change, negative = inhibition was -33.6% (active). With `COc1ccc(N2CCN(C(=O)C3CCCN(C(=O)c4cc5sccc5n4C)C3)CC2)cc1` (stereo unspecified) the activity change, negative = inhibition was -16.9% (inactive). In the case of `COc1ccc(OC)c(NC(=O)Cn2c(=O)n(Cc3ccccc3)c(=O)c3ccccc32)c1`, the activity change, negative = inhibition is reported as -5.43% (inactive). In the case of `CCOc1ccc(OCC)c(NS(=O)(=O)c2ccc3[nH]c(=O)ccc3c2)c1`, the activity change, negative = inhibition is reported as -7.27% (inactive). With `CC1CN(CCCOc2ccccc2-c2ccccc2)CC(C)O1` (stereo unspecified) the activity change, negative = inhibition was 13.9% (inactive). With `O=C1C=C(c2cccc(Cl)c2)C[C@@H](c2ccc(F)cc2)C1` the activity change, negative = inhibition was -32% (active). For `COc1cc(NC(=O)C2=CC(c3ccc(C)cc3)=NS(=O)(=O)N2C)cc(OC)c1OC`, the activity change, negative = inhibition was -12.9% (inactive). With `CCS(=O)(=O)n1nc(-c2ccccc2)nc1SCc1ccccc1` the activity change, negative = inhibition was -30.7% (active). For `CCOC(=O)c1ccc(NC(=O)CC2C(=O)N(c3cccc(OC)c3)C(=O)N2C2CCCCC2)cc1` (stereo unspecified), the activity change, negative = inhibition was -8.12% (inactive). With `Cc1ccc(NS(=O)(=O)c2ccc(-c3coc(C)n3)cc2)c(C)c1` the activity change, negative = inhibition was -39.4% (active). For `Cn1c(SCc2ccc(F)cc2)nnc1-c1ccncc1`, the activity change, negative = inhibition was 5.13% (inactive). In the case of `C=C1c2cc(CC)ccc2NC(=O)N1c1ccc(C)cc1`, the activity change, negative = inhibition is reported as -37.2% (active). For `Cc1ccc(S(=O)(=O)NCCC(=O)NCc2ccc(Cl)cc2)cc1C`, the activity change, negative = inhibition was -35.7% (active). `O=c1cc2nc(-c3ccccc3)nc(SCCOc3ccc(Cl)cc3)n2[nH]1` was tested, and the activity change, negative = inhibition was -2.6% (inactive). For `COC(=O)c1ccc2c(c1)N(CC(=O)Nc1ccc(C)c(C)c1)C(=O)c1ccccc1S2`, the activity change, negative = inhibition was 10.3% (inactive). With `COc1ccc(-c2onc(C)c2C)cc1S(=O)(=O)NCc1cccs1` the activity change, negative = inhibition was -23.8% (inactive). In the case of `CCOC(=O)C1CCCN(C(=O)c2ccc(-n3ccc4ccccc43)s2)C1` (stereo unspecified), the activity change, negative = inhibition is reported as -9.46% (inactive). In the case of `COCCNC(=O)c1onc(CSc2cccc(C)c2)c1C(=O)O`, the activity change, negative = inhibition is reported as 2.03% (inactive). In the case of `COCc1ccc(CN2CCC(Oc3ccc(C(=O)NCc4ccccn4)cc3)CC2)o1`, the activity change, negative = inhibition is reported as -5.9% (inactive). In the case of `COC(=O)c1scc(-c2ccc(C)cc2)c1S(=O)(=O)Nc1cc(Cl)c(OC)cc1OC`, the activity change, negative = inhibition is reported as 10.2% (inactive). `Cc1cccc(N2CCN(S(=O)(=O)c3ccc(-c4cc(C)no4)s3)CC2C)c1` (stereo unspecified) was tested, and the activity change, negative = inhibition was -39.9% (active). `O=C1CC(c2cccc(Cl)c2)CC(O)=C1C=Nc1ccccc1` (stereo unspecified) was tested, and the activity change, negative = inhibition was -3.8% (inactive). `Cc1nc2nc(NCc3cccc(Br)c3)[nH]n2c(=O)c1Cc1ccccc1` was tested, and the activity change, negative = inhibition was -2.6% (inactive). With `COc1cccc(NC(=O)CN(C)C(=O)c2ccccc2CCc2ccccc2)c1` the activity change, negative = inhibition was 3.89% (inactive). In the case of `CN(Cc1ccccc1)c1ncnc2onc(-c3ccc(F)cc3)c12`, the activity change, negative = inhibition is reported as -1.84% (inactive). With `O=C(COC(=O)[C@H](Cc1ccccc1)NC(=O)c1cccs1)Nc1cc(F)ccc1F` the activity change, negative = inhibition was -9.37% (inactive). `CC(NC(=O)Nc1ccccc1)c1ccccc1` (stereo unspecified) was tested, and the activity change, negative = inhibition was 5.33% (inactive). `CCN(CC)S(=O)(=O)c1ccc(N2CCN(C)CC2)c(NC(=O)Nc2ccccc2F)c1` was tested, and the activity change, negative = inhibition was 7.64% (inactive). For `Cc1ccc(S(=O)(=O)c2c(N)n(C)c3nc4ccccc4nc23)cc1`, the activity change, negative = inhibition was -3.59% (inactive). `Cc1ccccc1CNC(=O)Cn1c(C)c2cnn(-c3ccccc3)c(=O)c2c1C` was tested, and the activity change, negative = inhibition was -7.63% (inactive). `COc1cccc(NC(=O)CSc2cc(=O)n(C)c3ccc(Cl)cc23)c1` was tested, and the activity change, negative = inhibition was -17.9% (inactive). With `Cc1cccc(CCNC(=O)c2ccc3c(c2)nc2n3CCC(C)C2)c1` (stereo unspecified) the activity change, negative = inhibition was 2.06% (inactive). In the case of `Cc1n[nH]c(C)c1S(=O)(=O)N1CCCC(C(=O)NCC2COc3ccccc3O2)C1` (stereo unspecified), the activity change, negative = inhibition is reported as 4.33% (inactive). In the case of `Cc1ccc(Cn2c(=O)n(CCCC(=O)NCc3ccccc3Cl)c(=O)c3ccccc32)cc1`, the activity change, negative = inhibition is reported as 5.86% (inactive). For `O=C(Nc1ccc(Br)cc1)c1cc2nc(-c3ccccc3)cc(-c3ccccc3)n2n1`, the activity change, negative = inhibition was -10.1% (inactive). For `CCc1ccc(NC(=O)CCCc2nnc3n(CCCOC)c(=O)c4sccc4n23)cc1`, the activity change, negative = inhibition was -2.77% (inactive). With `CC1(C)CN=C(N2CCN(c3ncnc4sc5c(c34)CCCC5)CC2)S1` the activity change, negative = inhibition was -2.14% (inactive). With `OCCNCc1cccc(OCc2ccccc2Cl)c1` the activity change, negative = inhibition was 0.511% (inactive). `COc1ccc(N2CCN(CCNC(=O)CCN3C(=O)COc4ccccc43)CC2)cc1` was tested, and the activity change, negative = inhibition was 2.07% (inactive). With `Cc1ccc(Cl)cc1N1CCN(C(=O)C2CCC(CNS(=O)(=O)c3cccs3)CC2)CC1` (stereo unspecified) the activity change, negative = inhibition was 4.96% (inactive). In the case of `Cc1cc(OCCN2CCCC2)cc(C(C)C)c1`, the activity change, negative = inhibition is reported as -2.52% (inactive). For `Cc1ccc(C)c(Cn2c(C)c(CNCc3ccc(F)cc3)c(C(=O)O)c2C)c1`, the activity change, negative = inhibition was -10.2% (inactive). With `O=C(c1cc(COc2ccc(F)c(F)c2)on1)N1CCOCC1` the activity change, negative = inhibition was -16.4% (inactive). With `COc1ccc(N2CCN(S(=O)(=O)c3ccc(-c4coc(C)n4)cc3)CC2)cc1` the activity change, negative = inhibition was 3.09% (inactive). For `O=C(c1cnn(-c2ccc(F)cc2)c1-n1cccc1)N1CCN(c2ccc(F)cc2)CC1`, the activity change, negative = inhibition was 1.87% (inactive). For `Cc1ccc(NS(=O)(=O)c2ccc(C(C)(C)C)cc2)cn1`, the activity change, negative = inhibition was -7.23% (inactive). With `CCOC(=O)c1ccccc1NC(=O)c1nn(-c2ccc(OC)c(Cl)c2)c(=O)c2c1c1ccccc1n2C` the activity change, negative = inhibition was 5.56% (inactive). For `CCOc1ccc(N(CC(=O)NCCc2ccc(OC)cc2)S(C)(=O)=O)cc1`, the activity change, negative = inhibition was 6.98% (inactive). With `O=C1CCCc2c1[nH]c1ccc(Br)cc21` the activity change, negative = inhibition was 12% (inactive). `CCc1cccc(-n2nnc(-c3nsc(NC(=O)c4ccc(C)cc4)n3)c2C)c1` was tested, and the activity change, negative = inhibition was 16.6% (inactive). With `Cc1nc2c(-c3ccccc3)c(C)nn2c(C)c1CCC(=O)NCCc1ccccc1` the activity change, negative = inhibition was -7.07% (inactive). With `CC(C)(C)C1CCc2c(sc(NC(=O)c3ccccc3F)c2C(=O)N2CCCCC2)C1` (stereo unspecified) the activity change, negative = inhibition was 4.22% (inactive). For `CCN(Cc1ccccc1)S(=O)(=O)c1cc2c3c(c1)CCN3C(=O)CC2`, the activity change, negative = inhibition was -34.1% (active). With `COc1ccc(NC(=O)CCC(=O)Nc2nnc(C3CCCCC3)s2)cc1` the activity change, negative = inhibition was 5.47% (inactive). For `Cc1cccc(OCCSc2nc3ccccc3n2CC(=O)N2CCCCC2)c1C`, the activity change, negative = inhibition was -17.2% (inactive). `COc1ccc(OC)c(NC(=O)C2CCCN(S(=O)(=O)c3ccc4c(c3)CCCC(=O)N4)C2)c1` (stereo unspecified) was tested, and the activity change, negative = inhibition was -38.1% (active). `CCn1ccnc1CN(C)C(=O)c1cc(COc2ccc(Cl)cc2OC)on1` was tested, and the activity change, negative = inhibition was -3.88% (inactive). `CCc1cc2c(cc(C(=O)OC)n2Cc2nc(-c3ccc(C)cc3)oc2C)s1` was tested, and the activity change, negative = inhibition was 10.2% (inactive). With `Cc1ccccc1-c1nc(SCC(=O)N(C)c2ccccc2)c2c(=O)n(C)c(=O)n(C)c2n1` the activity change, negative = inhibition was 8.47% (inactive). `O=C(COC(=O)C1CCCCC1)Nc1ccc([N+](=O)[O-])cc1` was tested, and the activity change, negative = inhibition was -34.5% (active). In the case of `COc1cc(-c2noc(-c3ccc(N4CCCC4)c([N+](=O)[O-])c3)n2)cc(OC)c1OC`, the activity change, negative = inhibition is reported as -3.41% (inactive). In the case of `CCOc1cc(NC(=S)NCCCN(C)C)c(OCC)cc1NC(=O)C1CC1`, the activity change, negative = inhibition is reported as -3.38% (inactive). `C=CCN1C(=NC(=O)COc2ccccc2)SC2CS(=O)(=O)CC21` (stereo unspecified) was tested, and the activity change, negative = inhibition was 5.52% (inactive). In the case of `Cc1ccc2nc(NC3=NCN(CCc4ccccc4)CN3)nc(C)c2c1`, the activity change, negative = inhibition is reported as 8.22% (inactive). In the case of `CC1CCCCN1Cc1c(O)ccc2c(=O)c(-c3cccc(Cl)c3)c(C(F)(F)F)oc12` (stereo unspecified), the activity change, negative = inhibition is reported as 8.91% (inactive). With `COc1ccc(-c2nc3nc(C)cc(C)n3c2Nc2c(C)cccc2C)cc1` the activity change, negative = inhibition was 4.35% (inactive). With `CSc1ccccc1OCc1cc(C(=O)N(C)CCc2c(C)n[nH]c2C)no1` the activity change, negative = inhibition was -4.34% (inactive). For `Clc1cc(-c2ccc(/C=N/n3cnnc3)o2)ccc1Br`, the activity change, negative = inhibition was -8.28% (inactive). In the case of `Cc1ccc(OCC(=O)OC(C)CN(C)Cc2ccccc2)cc1` (stereo unspecified), the activity change, negative = inhibition is reported as -3.69% (inactive). With `CCC(=O)OCc1c(C(F)(F)F)nn(C)c1Oc1cccc(C(F)(F)F)c1` the activity change, negative = inhibition was -39.6% (active). In the case of `CCCCN1C(=O)C(C)=C(C)C1OCCc1ccc(OC)c(OC)c1` (stereo unspecified), the activity change, negative = inhibition is reported as 2.6% (inactive). `COc1ccc(Cl)cc1NC(=O)NC(C)C(C)(C)C` (stereo unspecified) was tested, and the activity change, negative = inhibition was -26.1% (inactive). `COc1cc(CN(CC2CCCO2)C(=O)c2ccccc2F)cc(OC)c1OC` (stereo unspecified) was tested, and the activity change, negative = inhibition was -5.27% (inactive). `CCCCCCCCCCCCN1C(=O)CSC1c1cccnc1` (stereo unspecified) was tested, and the activity change, negative = inhibition was -34.3% (active). `CCOc1ccc(S(=O)(=O)N2CCC(C(=O)OCc3ccc(OC)cc3)CC2)cc1` was tested, and the activity change, negative = inhibition was -16.6% (inactive). With `COc1ccc2c(c1)c(N1CCCC1=O)c(C(=O)Nc1ccc(OC)c(Cl)c1)n2C` the activity change, negative = inhibition was 11.9% (inactive). `CCCCC(=O)OC1=CN(Cc2ccccc2)S(=O)(=O)c2ccccc21` was tested, and the activity change, negative = inhibition was -18.6% (inactive). With `CN1CCN(C2=NCCO2)CC1` the activity change, negative = inhibition was -33% (active). `CC1CCN(c2ccc([N+](=O)[O-])c(SCCO)c2)CC1` was tested, and the activity change, negative = inhibition was -30.7% (active).
